Laboratory results as given in PubChem BioAssay (NCATS).
Results filed as inconclusive are left out. Where a call stands in place of a potency, no number is given. The source made the active and inactive calls. Calls come from the whole dose curve; as a rule, active = well fitted curve in the direction sought with a large enough effect; inconclusive = small, poorly fitted or top-dose-only effect, or another doubt; inactive = no such curve, though single readings can be large; an effect the other way counts as inactive or inconclusive.

Test system: not listed separately
Test: qHTS to identify inhibitors of the type 1 interferon - major histocompatibility complex class I in skeletal muscle: primary screen against the NCATS Pharmaceutical Collection (AID 1347407);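 note: luminescence of HiBiT knocked into endogenous HLA-B as interferon-induced MHC class I level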
Details: human skeletal muscle cells, IFN-b-induced MHC-I HiBiT luminescence, 24 h; series mostly up to 45.9 µM
Outline: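 Cells were seeded with 4 ng/ml IFN-beta, incubated 1 h, then dosed with compounds over eight 1:5 steps up to 46 uM final. After 24 h at 37 C, HiBiT lytic reagent was added and luminescence read after 10 min lysis in the dark.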
For `CO/N=C(\C(=O)N[C@@H]1C(=O)N2C(C(=O)O)=C(CSc3nc(=O)c(O)nn3C)CS[C@H]12)c1csc(N)n1`, the Potency was “inactive”. For `Cc1ncc(COP(=O)(O)O)c(C=O)c1O`, the Potency was “inactive”. With `CCOc1ccc2ccccc2c1C(=O)N[C@@H]1C(=O)N2[C@@H]1SC(C)(C)[C@@H]2C(=O)O` the Potency was “inactive”. With `CC(=O)Nc1ccc(/C=N/NC(N)=S)cc1` the Potency was “inactive”. With `Cc1c(Cl)cccc1Nc1ccccc1C(=O)O` the Potency was “inactive”. For `CC(O)CN(CCN(CC(C)O)CC(C)O)CC(C)O` (stereo not given), the Potency was “inactive”. For `CC/C=C(\C(=O)N[C@@H]1C(=O)N2C(C(=O)OCOC(=O)C(C)(C)C)=C(COC(N)=O)CS[C@H]12)c1csc(N)n1`, the Potency was “inactive”. In the case of `O=C(O)[C@H](O)c1ccccc1`, the Potency is reported as “inactive”. With `[Cl][In]([Cl])[Cl]` the Potency was “inactive”. With `CN1[C@@H]2CC(OC(=O)[C@H](CO)c3ccccc3)C[C@H]1[C@@H]1O[C@@H]12` (stereo not given in full) the Potency was “inactive”. With `CCCc1c(OCCCCc2nn[nH]n2)ccc(C(C)=O)c1O` the Potency was “inactive”. With `CS(=O)(=O)c1ccc([C@@H](O)[C@@H](CF)NC(=O)C(Cl)Cl)cc1` the Potency was “inactive”. For `c1ccc(CN(CC2=NCCN2)c2ccccc2)cc1`, the Potency was “inactive”. In the case of `CCCCN(CCCC)CCCOC(=O)c1ccc(N)cc1`, the Potency is reported as “inactive”.

Test system: not listed separately
Test: qHTS for inhibitors of adenylyl cyclases using a fission yeast platform: a pilot screen against the NCATS LOPAC library (AID 1347410)
Details: S. pombe CHP2027, fbp1-GFP fluorescence, 18 h, yeast expressing mammalian AC9 and human GNAS; series mostly up to 57.5 µM
Outline: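 Growth medium went into the plates first, then compounds were pinned (final up to 57 µM), then CHP2027 yeast were added. Plates were incubated overnight (18 h) at 30C in the dark, and GFP was measured by laser scanning cytometry.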
For `N=c1c[n+](N2CCOCC2)[n-]o1`, the outcome was “inactive”. For `CC(C)(C)c1onc(OCP(=O)(O)O)c1CC(N)C(=O)O` (stereo not given), the outcome was “inactive”. For `CSc1ccc2c(c1)C(N1CCN(C)CC1)Cc1ccccc1S2` (stereo not given), the outcome was “inactive”. In the case of `COCCOC(=O)C1=C(C)NC(C)=C(C(=O)OC/C=C/c2ccccc2)C1c1cccc([N+](=O)[O-])c1` (stereo not given), the outcome is reported as “inactive”. In the case of `CC(C)NC[C@H](O)c1ccc(O)c(O)c1`, the outcome is reported as “inactive”. With `Cc1c(O)cccc1C(=O)N[C@@H](CSc1ccccc1)[C@H](O)CN1C[C@H]2CCCC[C@H]2C[C@H]1C(=O)NC(C)(C)C` the outcome was “inactive”. For `CN1CCN(C2Cc3ccccc3Sc3ccc(Cl)cc32)CC1` (stereo not given), the outcome was “inactive”. In the case of `CN(C)CCCN1c2ccccc2CCc2ccccc21`, the outcome is reported as “inactive”. In the case of `CC(C)(C)[C@]1(O)CCN2C[C@H]3c4ccccc4CCc4cccc(c43)[C@@H]2C1`, the outcome is reported as “inactive”. In the case of `Cc1cc(N)c2ccccc2[n+]1CCCCCCCCCC[n+]1c(C)cc(N)c2ccccc21`, the outcome is reported as “inactive”. For `CSc1ccc2c(c1)N(CCC1CCCCN1C)c1ccccc1S2` (stereo not given), the outcome was “inactive”.

Biological target: Protein phosphatase 1D (Homo sapiens) (UniProt O15297)
Sequence (O15297 whole entry, looked up): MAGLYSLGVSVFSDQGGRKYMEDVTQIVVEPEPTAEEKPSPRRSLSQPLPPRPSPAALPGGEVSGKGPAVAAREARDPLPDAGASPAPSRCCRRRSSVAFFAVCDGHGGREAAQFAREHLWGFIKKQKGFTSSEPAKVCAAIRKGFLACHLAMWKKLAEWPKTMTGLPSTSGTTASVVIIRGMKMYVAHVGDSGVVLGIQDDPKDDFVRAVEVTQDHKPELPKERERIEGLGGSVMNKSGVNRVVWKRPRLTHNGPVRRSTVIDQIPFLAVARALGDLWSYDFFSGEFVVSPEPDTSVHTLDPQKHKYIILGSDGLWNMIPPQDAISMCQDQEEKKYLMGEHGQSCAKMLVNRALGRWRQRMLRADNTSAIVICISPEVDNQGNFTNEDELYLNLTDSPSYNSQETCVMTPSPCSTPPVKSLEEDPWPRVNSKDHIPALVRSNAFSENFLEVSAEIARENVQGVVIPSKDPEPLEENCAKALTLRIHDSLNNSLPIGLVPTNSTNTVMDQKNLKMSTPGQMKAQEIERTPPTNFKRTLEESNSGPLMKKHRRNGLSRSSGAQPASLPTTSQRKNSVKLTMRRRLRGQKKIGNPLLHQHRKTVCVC
Test: RapidFire Mass Spectrometry qHTS Assay for Modulators of WT P53-Induced Phosphatase 1 (WIP1) (AID 1347424)
Details: WIP1 dephosphorylation of phosphopeptide, RapidFire MS; series mostly up to 63 µM
Outline: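 RapidFire MS readout of dephosphorylated VEPPL-S-QETFS product, with 1 uM isotope-labelled peptide standard. Reaction: 10 nM WIP1, 2 uM phosphopeptide substrate, 5 min, room temperature, after 1 h compound preincubation; stopped with 0.5% formic acid.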
In the case of `Oc1cn2c(n1)Nc1ccc(Cl)c(Cl)c1C2`, the outcome is reported as “inactive”. In the case of `Cc1ncc(COP(=O)(O)O)c(C=O)c1O`, the outcome is reported as “inactive”. In the case of `CC(=O)O[C@@]12CO[C@@H]1C[C@H](O)[C@@]1(C)C(=O)[C@H](O)C3=C(C)[C@@H](OC(=O)[C@H](O)[C@@H](NC(=O)OC(C)(C)C)c4ccccc4)C[C@@](O)([C@@H](OC(=O)c4ccccc4)[C@H]21)C3(C)C`, the outcome is reported as “inactive”. For `CCOc1ccc2ccccc2c1C(=O)N[C@@H]1C(=O)N2[C@@H]1SC(C)(C)[C@@H]2C(=O)O`, the outcome was “inactive”. For `CC(=O)Oc1ccc(C2(c3ccc(OC(C)=O)cc3)C(=O)Nc3ccccc32)cc1`, the outcome was “inactive”. For `CC(=O)Nc1ccc(/C=N/NC(N)=S)cc1`, the outcome was “inactive”. For `O=C1NS(=O)(=O)c2ccccc21`, the outcome was “inactive”. For `CC(O)CN(CCN(CC(C)O)CC(C)O)CC(C)O` (stereo not given), the outcome was “inactive”. For `CC[N+](CC)(CC)CCOc1ccc(/C=C/c2ccccc2)cc1`, the outcome was “inactive”. With `CC/C=C(\C(=O)N[C@@H]1C(=O)N2C(C(=O)OCOC(=O)C(C)(C)C)=C(COC(N)=O)CS[C@H]12)c1csc(N)n1` the outcome was “inactive”. For `O=C(O)[C@H](O)c1ccccc1`, the outcome was “inactive”. With `O=c1cc[nH]c(=S)[nH]1` the outcome was “inactive”. In the case of `COc1ccc2cc1Oc1ccc(cc1)C[C@H]1c3c(cc4c(c3Oc3cc5c(cc3OC)CCN(C)[C@@H]5C2)OCO4)CCN1C`, the outcome is reported as “inactive”. For `CSc1ccc2c(c1)C(N1CCN(C)CC1)Cc1ccccc1S2` (stereo not given), the outcome was “inactive”. For `COCCOC(=O)C1=C(C)NC(C)=C(C(=O)OC/C=C/c2ccccc2)C1c1cccc([N+](=O)[O-])c1` (stereo not given), the outcome was “inactive”. With `CN1[C@@H]2CC(OC(=O)[C@H](CO)c3ccccc3)C[C@H]1[C@@H]1O[C@@H]12` (stereo not given in full) the outcome was “inactive”. In the case of `Cc1c(O)cccc1C(=O)N[C@@H](CSc1ccccc1)[C@H](O)CN1C[C@H]2CCCC[C@H]2C[C@H]1C(=O)NC(C)(C)C`, the outcome is reported as “inactive”. For `CN1CCN(C2Cc3ccccc3Sc3ccc(Cl)cc32)CC1` (stereo not given), the outcome was “inactive”. In the case of `CS(=O)(=O)c1ccc([C@@H](O)[C@@H](CF)NC(=O)C(Cl)Cl)cc1`, the outcome is reported as “inactive”. For `CN(C)CCCN1c2ccccc2CCc2ccccc21`, the outcome was “inactive”. In the case of `c1ccc(CN(CC2=NCCN2)c2ccccc2)cc1`, the outcome is reported as “inactive”. In the case of `CCCCN(CCCC)CCCOC(=O)c1ccc(N)cc1`, the outcome is reported as “inactive”. With `CC(=O)Oc1c(C)c(C)c2c(c1C)CC[C@@](C)(CCC[C@H](C)CCC[C@H](C)CCCC(C)C)O2` the outcome was “inactive”. For `CSc1ccc2c(c1)N(CCC1CCCCN1C)c1ccccc1S2` (stereo not given), the outcome was “inactive”.

Biological target: Protein phosphatase 1D (Homo sapiens) (UniProt O15297)
Test: Rhodamine-PBP qHTS Assay for Modulators of WT P53-Induced Phosphatase 1 (WIP1) (AID 1347425)
Details: recombinant WIP1, Rhodamine-PBP phosphate fluorescence, real-time; series mostly up to 57.5 µM
Outline: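 Read-out: Rhodamine-PBP fluorescence (ex 525/em 598 nm) for released Pi, read each minute for 11 min after adding 10 uM VEPPL-pS-QETFS; signal taken as f1 minus pre-substrate f0. Enzyme 5 nM WIP1 with 1 hr room-temperature compound preincubation.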
In the case of `Oc1cn2c(n1)Nc1ccc(Cl)c(Cl)c1C2`, the outcome is reported as “inactive”. For `CO/N=C(\C(=O)N[C@@H]1C(=O)N2C(C(=O)O)=C(CSc3nc(=O)c(O)nn3C)CS[C@H]12)c1csc(N)n1`, the outcome was “inactive”. With `CC(=O)O[C@@]12CO[C@@H]1C[C@H](O)[C@@]1(C)C(=O)[C@H](O)C3=C(C)[C@@H](OC(=O)[C@H](O)[C@@H](NC(=O)OC(C)(C)C)c4ccccc4)C[C@@](O)([C@@H](OC(=O)c4ccccc4)[C@H]21)C3(C)C` the outcome was “inactive”. With `CC(=O)Oc1ccc(C2(c3ccc(OC(C)=O)cc3)C(=O)Nc3ccccc32)cc1` the outcome was “inactive”. In the case of `O=C1NS(=O)(=O)c2ccccc21`, the outcome is reported as “inactive”. In the case of `COc1ccc2cc1Oc1ccc(cc1)C[C@H]1c3c(cc4c(c3Oc3cc5c(cc3OC)CCN(C)[C@@H]5C2)OCO4)CCN1C`, the outcome is reported as “inactive”. For `CSc1ccc2c(c1)C(N1CCN(C)CC1)Cc1ccccc1S2` (stereo not given), the outcome was “inactive”. In the case of `COCCOC(=O)C1=C(C)NC(C)=C(C(=O)OC/C=C/c2ccccc2)C1c1cccc([N+](=O)[O-])c1` (stereo not given), the outcome is reported as “inactive”. For `CCCc1c(OCCCCc2nn[nH]n2)ccc(C(C)=O)c1O`, the outcome was “inactive”. In the case of `CN1CCN(C2Cc3ccccc3Sc3ccc(Cl)cc32)CC1` (stereo not given), the outcome is reported as “inactive”. In the case of `CC(=O)Oc1c(C)c(C)c2c(c1C)CC[C@@](C)(CCC[C@H](C)CCC[C@H](C)CCCC(C)C)O2`, the outcome is reported as “inactive”.
